Laboratory results taken from PubChem BioAssay AID1851 (National Center for Advancing Translational Sciences (NCATS), 2009).
In all, about 16,000 compounds went through this assay and about 4,000 (25%) were called active. About 26% were inconclusive and are not listed. The list is a sample of the results. A number with no mark means an inactive call. Calls follow the shape of the dose curve; as a rule, active = well fitted curve in the direction sought with a large enough effect; inconclusive = small, poorly fitted or top-dose-only effect, or effect the other way; inactive = no such curve, though single readings can be large or run the other way.

What follows are compounds tested against Cytochrome P450 2C9 (Homo sapiens) (UniProt P11712) (assay: Cytochrome panel assay with activity outcomes). Details: recombinant CYP, pro-luciferin dealkylation, luminescence, p450-cyp2c9; series mostly up to 57.1 µM; activity, negative = inhibition: at the top concentration.
Chain of Cytochrome P450 2C9 (Homo sapiens) (P11712 whole entry, looked up): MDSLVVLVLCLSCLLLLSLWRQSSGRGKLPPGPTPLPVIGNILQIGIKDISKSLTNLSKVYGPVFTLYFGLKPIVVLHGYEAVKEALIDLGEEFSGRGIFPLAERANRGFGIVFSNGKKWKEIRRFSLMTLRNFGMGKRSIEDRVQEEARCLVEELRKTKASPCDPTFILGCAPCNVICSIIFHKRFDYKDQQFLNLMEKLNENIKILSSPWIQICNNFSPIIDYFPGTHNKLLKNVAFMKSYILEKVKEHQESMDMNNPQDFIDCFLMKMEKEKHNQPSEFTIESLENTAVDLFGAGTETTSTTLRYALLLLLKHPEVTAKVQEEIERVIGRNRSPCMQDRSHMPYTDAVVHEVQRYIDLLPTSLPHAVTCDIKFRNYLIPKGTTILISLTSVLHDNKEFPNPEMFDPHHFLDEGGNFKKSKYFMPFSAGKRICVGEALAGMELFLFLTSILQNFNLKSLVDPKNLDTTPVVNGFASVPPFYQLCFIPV
% is scaled to controls: 0 for no effect and ±100 for the full control effect.

| Structure (SMILES) | activity, negative = inhibition | AC50 |
| --- | --- | --- |
| COc1ccc(C(=O)NC(=S)NNC(=O)CCc2ccccc2)cc1 |  | 2.82 µM (active) |
| COc1cccc(-c2nc(N(C)Cc3ccco3)c3ccccc3n2)c1 | -10.2% [at 2.29 µM] |  |
| CCOC(=O)c1cc2c(C)n(-c3ccc(C)cc3)c(C)c2ccc1=O |  | 14.1 µM (active) |
| N#Cc1cccc(-c2nccc(NCc3ccccc3)n2)c1 | -19.1% [at 2.29 µM] |  |
| O=C(c1n[nH]c(=O)c2ccccc12)N1CCN(C2c3ccccc3-c3ccccc32)CC1 |  | 2.82 µM (active) |
| OCCCNCc1ccccn1 | 9.34% [at 11.4 µM] |  |
| CCOc1ccc(NC(=S)N(Cc2ccc(Cl)cc2)Cc2ccco2)cc1 |  | 10 µM (active) |
| CN(C)C(=O)c1ccc(-c2nccc(NCc3ccccc3)n2)cc1 | -14% [at 2.29 µM] |  |
| O=C(CSCc1ccccc1Cl)NN1C(=O)c2ccccc2C1=O |  | 3.98 µM (active) |
| O=C1c2cccc3c(Nc4ccccc4Cl)c([N+](=O)[O-])cc(c23)C(=O)N1CCO |  | 2.82 µM (active) |
| CC1(C)CC(=O)C2=C(C1)N(Cc1ccccc1)C(=O)C2(O)C(F)(F)F (configuration not stated) | -15.3% |  |
| O=C(N/N=C/c1ccncc1)c1cc([N+](=O)[O-])cc([N+](=O)[O-])c1O |  | 0.0631 µM (active) |
| O=C(O)c1nn(-c2ccccc2)nc1-c1nn(-c2ccccc2)nc1C(=O)O | -0.0182% |  |
| COc1cc2nc3c(c([Si](C)(C)C(C)(C)C)c2cc1OC)Cn1c-3cccc1=O |  | 15.8 µM (active) |
| CCOC(=O)C1=NNC2(c3ccc(Cl)cc3)C(=O)N(c3cc(C)cc(C)c3)C(=O)C12 (configuration not stated) |  | 3.55 µM (active) |
| CCOc1ccc(OCC)c(-c2c(=O)n(OCc3ccccc3C(=O)OC)c3ccccc3[n+]2[O-])c1 |  | 14.1 µM (active) |
| Nc1nc(-c2cccs2)cs1 | -11.3% |  |
| CCCCCC(=O)N1CC2(CC(c3cccc(NC(=O)c4ccccc4)c3)=NO2)C[C@@H]1C(N)=O (some centres not stated) | 20% |  |
| N#CC1=C(N)OC2=C(CC/C2=C\c2ccccc2)C1c1ccccc1 (configuration not stated) |  | 0.355 µM (active) |
| O=C(NCCCN1CCCCCC1)C1CC(=O)N(CCc2ccccc2)C1 (configuration not stated) | -5.16% |  |
| CCN(C(=O)CSc1nc2cc(C(=O)OC)ccc2c(=O)n1Cc1ccco1)c1cccc(C)c1 |  | 0.2 µM (active) |
| CCN(CC)C(=O)c1ccc(O)c(OC)c1 | 3.47% [at 25.6 µM] |  |
| C#C[C@H](N)CCC(=O)O | 13.6% |  |
| O=C(NCc1ccco1)c1ccc2c(=O)n(-c3ccccc3)c(=S)[nH]c2c1 | 9.67% |  |

| Structure (SMILES) | activity, negative = inhibition | AC50 |
| --- | --- | --- |
| Cc1nc2ncnn2c(C)c1CCC(=O)Nc1ccc(S(=O)(=O)N2CCCCCC2)cc1 |  | 3.16 µM (active) |
| O=C(c1cc(C(F)(F)F)cc(C(F)(F)F)c1)N1CCC[C@@]2(CCN(c3ccccc3)C2)C1 | 24% |  |
| Cc1cc(C(=O)NCc2ccccc2)no1 | -34.4% |  |
| Nc1ccc(N(S(=O)(=O)c2ccccc2)S(=O)(=O)c2ccccc2)c(Cl)c1 |  | 3.16 µM (active) |
| O=C(Nc1cccc2cccnc12)[C@@H]1[C@@H](C(=O)O)[C@H]2CC[C@@H]1O2 | 7.28% [at 11.4 µM] |  |
| CCn1c(C)cc(/C=C2\NC(=O)N(Cc3ccc(Cl)cc3)C2=O)c1C | -25.1% |  |
| CS(=O)(=O)N1CCN(c2ccccc2NC(=O)c2ccc(Br)o2)CC1 |  | 20 µM (active) |
| CCOC(=O)C1CCN(Cc2cnc(Oc3ccc(OC)cc3)s2)CC1 |  | 10 µM (active) |
| Cc1nc2c(C(=O)NCCC(C)C)c[nH]n2c(=O)c1Cc1ccccc1F |  | 2.82 µM (active) |
| CO/N=C\[C@@H](NS(=O)(=O)c1ccc(C)cc1)[C@H](C)/C=C\CC(=O)OC | -27.4% [at 11.4 µM] |  |
| Cc1ccc(NC(=O)CCC(=O)NNC(=O)c2cccs2)c(C)c1 | -27.1% |  |
| Cc1cccc(N2CC(O)=C(c3nc4ccccc4n3C)C2=N)c1 | -8.08% |  |
| Cn1ncc2c(Nc3cccc(C(=O)O)c3)ncnc21 | -1.59% |  |
| Cc1noc(C)c1C(=O)N1CCC2(CCN(Cc3cc(C(F)(F)F)cc(C(F)(F)F)c3)CC2)CC1 | -4.95% |  |
| CC(C)NC(=O)N1CCCC2(CCN(C(=O)c3cc(C(F)(F)F)cc(C(F)(F)F)c3)CC2)C1 | -6.66% |  |
| CN(C)c1ncc2nc(-c3cccc(C#N)c3)c(=O)n(C[C@H]3CCCO3)c2n1 | -10.1% |  |
| COc1ccc(NC(=O)COc2ccc(CNCCCN3CCOCC3)cc2OC)cc1 | -29.9% |  |
| COC(=O)CNC(=O)CCCCC(=O)NCC(=O)OC | 5.38% |  |
| Nc1nc2c(C(=O)NCc3cccs3)nnn2c2cccc(Cl)c12 | 12.5% [at 11.4 µM] |  |
| Cc1c(Cl)cccc1NC(=O)CN1CCC(C(O)(c2ccccc2)c2ccccc2)CC1 |  | 2 µM (active) |
| Cc1cc(C)nc(NN2C(=O)/C(=C/c3ccccc3)SC2=S)n1 | -17% |  |
| CCN1CCN(C(=O)N[C@H](C(=O)N[C@@H]2C(=O)N3C(C(=O)O)=C(CSc4nnnn4C)CS[C@@H]23)c2ccc(O)cc2)C(=O)C1=O | -2.86% [at 25.6 µM] |  |
| O=C1[C@H]2[C@H]3[C@H](O)[C@H](O)C/C(=N/OC[C@@H](O)COCc4ccco4)[C@@H]3CC[C@@H]2C(=O)N1C1CCCCC1 | -9.96% [at 11.4 µM] |  |
